High-throughput results: PubChem, National Center for Advancing Translational Sciences (NCATS)
An excerpt weighted towards active compounds, which were near 19% of everything screened.
IL-1B inflam inh: inhibitors of inflammasome signaling (IL-1 beta secretion). THP-1 LPS/ATP IL-1B secretion, AlphaLISA, 16 h; stronger effect = lower value. activity change, % at 57.5 µM. 4.7% of 360,000 active; in the data active = activity change below about -50%; inconclusive = mostly about -30% to -49%; also: % is scaled to controls: 0 for no effect and ±100 for the full control effect
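Secreted IL-1B measured by AlphaLISA bead assay after 16 h compound exposure of THP-1 cells; compounds (final up to 57.5 uM) added 1 h before LPS (250 ng/mL) and ATP (1.25 mM) stimulation; lower signal means less secretion.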
TGFb SMAD3 inh: blocks TGF-b signaling; HepG2 CAGA-GFP TGF-b/SMAD3 reporter, GFP fluorescence, 18 h; TGF-beta stimulated, 500 pg/mL final; Potency, µM (titrated, usually from 46.1 µM), without a hit: at the top dose activity, negative = inhibition, usual class: inhibitors; 1.2% of 410,000 active; also: potency is read from the fitted curve at half-maximal effect; % is scaled to controls: 0 for no effect and ±100 for the full control effect; nearly all actives have a fitted effect of over 65% in size
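TGF-beta reporter screen: HEPG2 CAGA-GFP, 1% FBS, 500 pg/mL TGF-beta final, 18 h; per-cell GFP summed per well; curves fitted and categorized by class.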
HepG2 tox: counter-screen for TGF-b inhibitors: cytotoxicity in HepG2 cells; HepG2 CAGA-GFP viability, ATP luminescence, 18 h; Potency, µM (series often up to 46.1 µM), without a hit: at the top dose activity change, negative = cytotoxicity, most hits filed as cytotoxic; 0.76% of 410,000 active; AID 588856; also: potency is read from the fitted curve at half-maximal effect
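HepG2 CAGA-GFP cells (1000/well, DMEM with 1% FBS) received compound, then TGF-beta at 500 pg/mL final, and were incubated 18 hours at 37 degrees C. Viability was read by CellTiter-Glo luminescence. Media-only wells were set as complete cell-killing and DMSO as no toxicity.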
DT40 TDP1 CPT: DT40-hTDP1 cell growth loss with CPT. AID 686979. Potency, µM (doses to about 46.2 µM), inactives show top-dose activity change, negative = growth inhibition, actives largely listed as inhibitors. 12% of 420,000 active. chicken DT40 Tdp1-/-;hTDP1 cells + 20 nM CPT, ATP luminescence, 48 h; also: potency is read from the fitted curve at half-maximal effect; % is scaled to controls: 0 for no effect and ±100 for the full control effect; nearly all actives have a fitted effect of over 55% in size
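Chicken DT40 Tdp1-/- cells complemented with human TDP1, 400 cells/well, exposed to compounds plus 20 nM camptothecin for at least 48 h at 37 C; viability read as ATP content by CellTiter-Glo luminescence.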
DT40 TDP1 no CPT: qHTS for Inhibitors of human tyrosyl-DNA phosphodiesterase 1 (TDP1): qHTS in cells in absence of CPT; Potency, µM (highest dose often 46.2 µM), inactives show at the highest dose activity change, negative = growth inhibition, most hits filed as inhibitors; AID 686978, 2013; 15% of 420,000 active; DT40 Tdp1-/- hTDP1 cells, no CPT, ATP luminescence, 48 h; also: potency is read from the fitted curve at half-maximal effect; % is scaled to controls: 0 for no effect and ±100 for the full control effect; nearly all actives have a fitted effect of over 55% in size
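A cellular qHTS used chicken DT40 cells lacking endogenous Tdp1 but carrying stably transfected human TDP1. Compounds were applied without camptothecin, and cell growth kinetics were judged by ATP-dependent luminescence after ≥48 hr.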
S-ASM inh: blocks human secretory acid sphingomyelinase; P17405; placental ASM, HMU-PC fluorogenic substrate, 60 min; Potency, µM (titrated, usually from 57.5 µM), without a hit: at the top dose activity change, negative = inhibition, usual class: inhibitors; 0.006% of 340,000 active; also: potency is read from the fitted curve at half-maximal effect
Target sequence (P17405 47-631 limits assumed): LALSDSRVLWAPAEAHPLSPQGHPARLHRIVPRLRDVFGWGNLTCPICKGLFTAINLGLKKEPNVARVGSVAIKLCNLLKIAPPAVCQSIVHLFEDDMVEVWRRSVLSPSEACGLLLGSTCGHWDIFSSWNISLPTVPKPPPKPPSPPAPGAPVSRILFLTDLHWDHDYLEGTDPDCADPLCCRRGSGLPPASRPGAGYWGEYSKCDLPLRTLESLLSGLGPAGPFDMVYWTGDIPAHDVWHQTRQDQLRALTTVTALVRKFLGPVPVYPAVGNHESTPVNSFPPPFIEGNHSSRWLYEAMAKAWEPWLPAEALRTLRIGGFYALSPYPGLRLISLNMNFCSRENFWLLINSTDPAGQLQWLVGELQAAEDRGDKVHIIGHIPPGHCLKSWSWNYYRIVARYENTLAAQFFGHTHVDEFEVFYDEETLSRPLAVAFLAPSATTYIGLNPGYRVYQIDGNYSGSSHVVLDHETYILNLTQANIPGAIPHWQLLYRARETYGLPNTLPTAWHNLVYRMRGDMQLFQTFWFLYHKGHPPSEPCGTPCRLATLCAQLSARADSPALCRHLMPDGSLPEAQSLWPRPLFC
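Fluorogenic HMU-PC substrate (9 uM final) is turned over by placental ASM in 60 min at 37 C after a 10 min compound preincubation. Reaction ended by alkaline stop (pH 10), with fluorescence read at 386/447 nm.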
* hit, by the source's call; i = inactive; u = inconclusive; x = no result given. Unless noted, calls follow the shape of the dose curve; as a rule, active = well fitted curve in the direction sought with a large enough effect; inconclusive = small, poorly fitted or top-dose-only effect, or another doubt; inactive = no such curve, though single readings can be large; an effect the other way counts as inactive or inconclusive.

SMILES	IL-1B inflam inh	TGFb SMAD3 inh	HepG2 tox	DT40 TDP1 CPT	DT40 TDP1 no CPT	S-ASM inh
COc1ccc(C(C(=O)NC2CCCC2)N(Cc2ccco2)C(=O)c2snc(C(N)=O)c2N)cc1OC (configuration not stated)	-59*	10%	5%	u	-5%	138%
CCOC(=O)Cc1ccc(Nc2nc(NCc3ccccc3)nc3ccsc23)cc1	-3	u	-9%	23µM*	15µM*	x
COc1ccc(C(=O)Nc2cccc3c2CCCC3)c(OC)c1	2	10%	5%	-28%	u	4%
O=C(Cn1ncc2c(=O)oc3ccccc3c21)NCc1cccnc1	4	-6%	-2%	1.3µM*	9.2µM*	11%
CC(C)c1nnc(NC(=O)CCC(=O)NC2CCCCC2)s1	15	9%	-1%	2%	-11%	4%
Cc1nc(C)c(-c2csc(Nc3ccccn3)n2)s1	0	u	-39%	-60%	u	-1%
Cc1ccc(C(=O)NC(C(=O)OCc2cn3cc(Cl)ccc3n2)C(C)C)cc1 (configuration not stated)	27	u	-35%	u	-28%	-2%
CCN(Cc1nc(-c2cccc(C)c2)no1)C(=O)c1ccco1	11	-2%	1%	8%	-20%	5%
COc1ccc2c(c1)c(C(=O)CN1CCOCC1)c(C)n2C	20	14%	22%	-1%	-22%	1%
COc1ccc(-c2nnc(SCC(=O)O)n2C)cc1OC	-2	-3%	2%	6%	21%	0%
CC(=O)NC1=C(NC2CCS(=O)(=O)C2)C(=O)c2ccccc2C1=O (configuration not stated)	22	u	-56%	10µM*	12µM*	1%
Cc1c(CN2CCC(n3nccc3NC(=O)C3CC3)CC2)[nH]c2ccccc12	-2	-8%	-12%	-17%	2%	4%
COc1cccc(/C=N/NC(=O)c2cc(-c3ccccn3)nc3ccccc23)c1O	87	-24%	-3%	9.2µM*	8.2µM*	-7%
CCCCNC(=O)C[C@@H]1C[C@@]2(C(=O)OC)CCCCC=C2N(CCc2ccc(OC)c(OC)c2)C1=O	-13	x	x	u	23µM*	x
Cc1cc(/C=C2\C(=N)N3N=CSC3=NC2=O)c(C)n1Cc1ccccc1	x	-24%	-2%	-3%	-14%	0%
O=C1CCC/C=C\C[C@H](CC(=O)N(CCO)Cc2ccccc2)C(=O)N2CCC[C@@H]2CO1	10	-18%	1%	-2%	-14%	1%
Cc1c(C(=O)NC(C)c2ccncc2)oc2ccccc12 (configuration not stated)	0	u	-2%	-3%	-3%	1%
N#Cc1c(-c2cccs2)cc(-c2ccccn2)nc1N	-11	-26%	-7%	5.8µM*	5.8µM*	i
CC(=O)Nc1ccc(S(=O)(=O)Nc2ccc(N3CCOCC3)cc2)cc1	-6	-4%	1%	-12%	-17%	0%
O=C(CSc1nnc(CN2CCCC2)n1-c1ccccc1)c1ccc2c(c1)OCO2	-27	7%	-18%	u	16µM*	1%
CC(C)(C)c1ccc(C(=O)Nc2cccc(-n3cnnn3)c2)cc1	-14	15%	-1%	u	2.6µM*	4%
Cc1nc(NCCOc2ccccc2)sc1C(=O)Nc1ccccc1	-29	5%	26%	u	u	-1%
Cc1ccc(-n2nc(CO)c(C(=O)NCCCc3ccccc3)n2)cc1	x	-3%	-22%	u	23µM*	x
Cc1cc(C)c2c(c1)SC1=NC(c3ccccc3)(C(F)(F)F)NC(=O)N12 (configuration not stated)	-56*	22%	-12%	u	u	2%
CC(C)C[C@H]1CN=C(Nc2ccccc2)N1CC1CCC1	-11	7%	3%	u	u	-4%
SMILES	IL-1B inflam inh	TGFb SMAD3 inh	HepG2 tox	DT40 TDP1 CPT	DT40 TDP1 no CPT	S-ASM inh
Cc1ccccc1OCc1nnc(SCc2cc(=O)c3cccc(F)c3[nH]2)n1C	x	-27%	-27%	u	u	x
CS(=O)(=O)c1ccc(Nc2nc(C(N)Cc3ccc(F)cc3)cs2)cc1 (configuration not stated)	-28	u	-42%	16µM*	21µM*	x
CC(C)COc1cccc(-c2cc(C(=O)N/N=C/c3ccncc3)c3ccccc3n2)c1	i	-11%	-47%	9.2µM*	u	-20%
CN(C)CCCNC(=S)NCCNc1nc2cc3c(cc2cc1C#N)OCO3	-3	u	-10%	17%	-2%	i
CCn1c(=O)cc(OCC(=O)NCCC(C)C)c2ccccc21	-17	-2%	-16%	29µM*	u	0%
CCOc1ccc(NC(=O)CCc2c(C)nc3c(-c4ccccc4)c(C)nn3c2C)cc1	x	-4%	-13%	-17%	u	x
Cc1ccccc1C(=O)Nc1ccc(C(=O)OCc2cc(=O)n3c4c(sc3n2)CCCC4)cc1	x	11µM*	8.9µM*	u	u	x
COc1ccccc1NS(=O)(=O)c1ccc2[nH]c(=S)oc2c1	-3	6%	-18%	-2%	-10%	2%
C/C(CC(=O)Nc1ccc([N+](=O)[O-])cc1)=N/NC(=O)C1C2CCCCC21 (configuration not stated)	u	-13%	13%	-17%	-25%	-1%
COCCCn1c(=O)cc(C)[nH]c1=S	0	9%	-1%	-2%	7%	6%
COc1cc(OC)cc(C(=O)NCCN2C(=O)S/C(=C\c3cccs3)C2=O)c1	-23	-19%	-3%	16µM*	16µM*	-2%
Cc1ccc(S(=O)(=O)Nc2cccc3c2O[C@H](CN(C)Cc2ccccc2)[C@@H](C)CN([C@H](C)CO)C3=O)cc1	-7	-9%	0%	u	16µM*	-2%
c1ccc(COc2ccccc2CNC2CCCC2)cc1	-70*	-3%	-6%	u	u	9%
Cc1ccc(S(=O)(=O)N2CCOCC2)cc1C(=O)OCC(=O)Nc1ccc2[nH]c(=O)[nH]c2c1	10	0%	-29%	-4%	-3%	1%
COC(=O)c1ccc(NC2(C#N)C(=O)Nc3ccccc32)cc1 (configuration not stated)	7	-8%	-3%	u	23µM*	-3%
COC(=O)N[C@@H]1C[C@H]2[C@@H]3CC[C@H]4C[C@@H](OC)CC[C@]4(C)[C@H]3CC[C@@]12C	41	-18%	-43%	13µM*	15µM*	-10%
